Assay results as given in the supplement of paper PMC10849652.
Of roughly 8,800 targets only a part is listed; those with a hit were picked by preference. About 0.5% of all pairs of compound and target were hits.

What was measured:
Assay in all cases: log2 fold change, soluble protein after heating vs DMSO (PISA); higher = thermal stabilisation; K562 lysate, 10 uM; active = over 0.2 and 3.5 SD of the protein, either way, in both replicates (recomputed)
vemurafenib = compound: CCCS(=O)(=O)Nc1ccc(F)c(C(=O)c2c[nH]c3ncc(-c4ccc(Cl)cc4)cc23)c1F [vemurafenib]
In short: (§1)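 Pellets of K562 cells were dounce-homogenised in PBS pH 7.4 with 1 mM MgCl2, and the crude extract was held at 1 mg/mL protein for a 30 min treatment with 10 μM compound. Aliquots were heated for 3 min over 48°C-58°C and pooled before NP-40 was added to 0.5% at 4°C. The supernatant from 21,000xg for 90 min was quantified by TMTpro 16plex LC-MS/MS with channel sums equalised. Values are reported from duplicates as log-two fold change in thermal stability relative to solvent controls.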

[1] = compound: CCCS(=O)(=O)Nc1ccc(F)c(C(=O)c2c[nH]c3ncc(Cl)cc23)c1F
In short: as §1

barasertib = compound: CCN(CCCOc1ccc2c(Nc3cc(CC(=O)Nc4cccc(F)c4)[nH]n3)ncnc2c1)CCOP(=O)(O)O [barasertib]
In short: as §1

[2] = compound: CC[C@@H]1C(=O)N(C)c2cnc(Nc3ccc(C(=O)NC4CCN(C)CC4)cc3OC)nc2N1C1CCCC1
In short: as §1

volasertib = compound: CC[C@@H]1C(=O)N(C)c2cnc(Nc3ccc(C(=O)N[C@H]4CC[C@H](N5CCN(CC6CC6)CC5)CC4)cc3OC)nc2N1C(C)C [volasertib]
In short: as §1

[3] = compound: CCn1c(C(=O)N(C2CC2)C2CC2)cc2c3c(ncn3C)c(Nc3cc(C)n(C)n3)nc21
In short: as §1

[4] = compound: CCn1cc(-c2ccnc3[nH]c(-c4cccc(CN(C)C)c4)cc23)c(-c2ccc(NC(=O)N(C)C)cc2)n1
In short: as §1

[5] = compound: CN1CCC(CNc2ccc3ncc(-c4cccc(OC(F)(F)F)c4)n3n2)CC1
In short: as §1

saracatinib = compound: CN1CCN(CCOc2cc(OC3CCOCC3)c3c(Nc4c(Cl)ccc5c4OCO5)ncnc3c2)CC1 [saracatinib]
In short: as §1

sotrastaurin = compound: CN1CCN(c2nc(C3=C(c4c[nH]c5ccccc45)C(=O)NC3=O)c3ccccc3n2)CC1 [sotrastaurin]
In short: as §1

alvocidib = compound: CN1CC[C@H](c2c(O)cc(O)c3c(=O)cc(-c4ccccc4Cl)oc23)[C@H](O)C1 [alvocidib]
In short: as §1

Tubastatin A = compound: CN1CCc2c(c3ccccc3n2Cc2ccc(C(=O)NO)cc2)C1 [Tubastatin A]
In short: as §1

[6] = compound: CNC(=O)C1=CC=CC=C1NC2=NC(=NC=C2Cl)NC3=C(C=C(C=C3)N4CCOCC4)OC
In short: as §1

defactinib = compound: CNC(=O)c1ccc(Nc2ncc(C(F)(F)F)c(NCc3nccnc3N(C)S(C)(=O)=O)n2)cc1 [defactinib]
In short: as §1

[7] = compound: CNc1nc(-c2ccc3c(N)n[nH]c3c2)cc(N2C[C@@H](C(=O)NC3CCCCC3)CC[C@H]2C)n1
In short: as §1

encorafenib = compound: COC(=O)N[C@@H](C)CNc1nccc(-c2cn(C(C)C)nc2-c2cc(Cl)cc(NS(C)(=O)=O)c2F)n1 [encorafenib]
In short: as §1

[8] = compound: COC(=O)[C@H](CCSC)NC(=O)C1=C(C=C(C=C1)NC[C@H](CS)N)C2=CC=CC=C2
In short: as §1

alisertib = compound: COc1cc(Nc2ncc3c(n2)-c2ccc(Cl)cc2C(c2c(F)cccc2OC)=NC3)ccc1C(=O)O [alisertib]
In short: as §1

[9] = compound: COc1cc2nc(-c3cc(F)ccc3O)nc(N[C@@H]3CNC[C@H]3C(C)(C)O)c2cc1OC
In short: as §1

gefitinib = compound: COc1cc2ncnc(Nc3ccc(F)c(Cl)c3)c2cc1OCCCN1CCOCC1 [gefitinib]
In short: as §1

Measured: log2 fold change

RBM42 (UniProt Q9BTD8)
UniProt Q9BTD8, sequence (Q9BTD8 whole entry, looked up): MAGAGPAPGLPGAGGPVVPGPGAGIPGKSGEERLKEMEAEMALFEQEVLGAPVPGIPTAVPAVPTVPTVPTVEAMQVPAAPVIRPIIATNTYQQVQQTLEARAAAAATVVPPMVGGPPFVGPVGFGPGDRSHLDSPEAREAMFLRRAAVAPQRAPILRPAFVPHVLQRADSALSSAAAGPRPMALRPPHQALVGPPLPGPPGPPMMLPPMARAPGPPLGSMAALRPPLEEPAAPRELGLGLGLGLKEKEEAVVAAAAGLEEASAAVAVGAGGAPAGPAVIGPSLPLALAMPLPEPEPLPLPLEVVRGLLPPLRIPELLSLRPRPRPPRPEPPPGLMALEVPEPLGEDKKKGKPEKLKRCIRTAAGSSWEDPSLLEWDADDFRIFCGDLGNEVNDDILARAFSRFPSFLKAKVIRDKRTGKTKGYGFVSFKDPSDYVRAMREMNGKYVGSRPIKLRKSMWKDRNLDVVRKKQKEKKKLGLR
inactive: vemurafenib -0.029 | [1] 0.027 | barasertib -0.037 | [2] 0.076 | volasertib -0.014 | [3] -0.006 | [4] 0.004 | [5] -0.002 | saracatinib 0.039 | sotrastaurin -0.009 | alvocidib -0.036 | Tubastatin A -0.022 | [6] 0.08 | defactinib 0.058 | [7] 0.077 | encorafenib 0.098 | alisertib 0.043 | [9] -0.062 | gefitinib -0.066
active: [8] -0.28

RCOR3 isoform 3 (UniProt Q9P2K3)
inactive: vemurafenib -0.03 | [1] -0.01 | barasertib -0.003 | [2] -0.001 | volasertib -0.012 | [3] 0.029 | [4] -0.017 | [5] 0.003 | saracatinib 0.03 | sotrastaurin -0.015 | alvocidib -0.005 | Tubastatin A -0.09 | [6] -0.002 | defactinib 0.009 | [7] -0.014 | encorafenib 0.012 | [8] 0.088 | alisertib 0.003 | [9] -0.006 | gefitinib 0.026

RAPGEF2, A0A2R8YGD3
inactive: vemurafenib 0 | [1] 0.013 | barasertib 0.144 | [2] 0.093 | volasertib -0.015 | [3] -0.029 | [4] 0.325 | [5] 0.05 | saracatinib 0.01 | sotrastaurin -0.003 | alvocidib -0.241 | [6] 0.017 | defactinib 0.119 | [7] 0.025 | encorafenib 0.017 | [8] 0.021 | alisertib 0.007 | [9] -0.017 | gefitinib -0.042
active: Tubastatin A 0.236

RINT1 (UniProt Q6NUQ1)
UniProt Q6NUQ1, sequence (Q6NUQ1 whole entry, looked up): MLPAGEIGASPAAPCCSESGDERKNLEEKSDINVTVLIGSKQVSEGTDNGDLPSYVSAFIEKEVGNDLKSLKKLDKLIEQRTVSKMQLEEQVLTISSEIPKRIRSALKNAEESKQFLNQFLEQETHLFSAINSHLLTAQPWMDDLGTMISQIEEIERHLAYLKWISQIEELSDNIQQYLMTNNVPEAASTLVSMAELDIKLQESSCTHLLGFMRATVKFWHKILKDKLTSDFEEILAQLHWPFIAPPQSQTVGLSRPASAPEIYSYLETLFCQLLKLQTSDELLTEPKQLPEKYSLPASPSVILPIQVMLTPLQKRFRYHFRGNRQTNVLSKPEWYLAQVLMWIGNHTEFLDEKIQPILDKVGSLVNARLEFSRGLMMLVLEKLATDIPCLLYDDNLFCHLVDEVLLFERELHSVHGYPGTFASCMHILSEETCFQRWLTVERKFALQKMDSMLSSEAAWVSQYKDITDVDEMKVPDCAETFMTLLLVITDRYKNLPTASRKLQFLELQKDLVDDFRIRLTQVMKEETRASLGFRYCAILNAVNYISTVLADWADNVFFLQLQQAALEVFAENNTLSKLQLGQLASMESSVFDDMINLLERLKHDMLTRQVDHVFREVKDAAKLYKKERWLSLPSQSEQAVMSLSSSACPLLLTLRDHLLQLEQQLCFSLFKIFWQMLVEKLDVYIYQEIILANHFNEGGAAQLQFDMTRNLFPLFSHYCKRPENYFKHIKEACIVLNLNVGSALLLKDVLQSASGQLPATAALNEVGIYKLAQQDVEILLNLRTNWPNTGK
inactive: vemurafenib 0.065 | [1] 0.022 | barasertib 0.095 | [2] -0.055 | volasertib -0.113 | [3] 0.088 | [4] -0.048 | [5] -0.044 | saracatinib 0.095 | sotrastaurin 0.058 | alvocidib 0.041 | Tubastatin A -0.083 | [6] 0.011 | defactinib 0.047 | [7] -0.072 | encorafenib 0.01 | [8] -0.017 | alisertib -0.086 | [9] 0.065 | gefitinib 0.035

RNF168 (UniProt Q8IYW5)
UniProt Q8IYW5, sequence (Q8IYW5 whole entry, looked up): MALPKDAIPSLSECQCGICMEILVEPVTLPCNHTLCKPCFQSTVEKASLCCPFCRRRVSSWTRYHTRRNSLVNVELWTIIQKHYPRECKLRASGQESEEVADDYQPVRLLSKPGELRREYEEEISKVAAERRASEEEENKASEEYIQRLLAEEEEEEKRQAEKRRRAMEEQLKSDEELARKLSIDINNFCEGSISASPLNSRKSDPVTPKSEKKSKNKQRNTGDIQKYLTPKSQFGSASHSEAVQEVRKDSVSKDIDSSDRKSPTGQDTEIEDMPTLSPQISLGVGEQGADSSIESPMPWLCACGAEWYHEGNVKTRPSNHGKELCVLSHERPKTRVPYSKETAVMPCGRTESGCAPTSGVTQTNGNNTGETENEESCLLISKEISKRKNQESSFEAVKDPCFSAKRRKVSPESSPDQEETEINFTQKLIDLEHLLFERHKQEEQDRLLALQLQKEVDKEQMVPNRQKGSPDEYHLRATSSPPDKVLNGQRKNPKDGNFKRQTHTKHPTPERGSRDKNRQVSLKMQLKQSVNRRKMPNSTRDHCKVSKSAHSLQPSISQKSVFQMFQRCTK
inactive: vemurafenib 0.152 | [1] 0.134 | barasertib 0.235 | [2] 0.128 | volasertib -0.062 | [3] 0.138 | [4] 0.015 | [5] 0.035 | saracatinib -0.007 | sotrastaurin -0.06 | alvocidib 0.037 | Tubastatin A -0.03 | [6] 0.068 | defactinib -0.026 | [7] -0.03 | encorafenib -0.046 | [8] -0.102 | alisertib -0.078 | [9] -0.043 | gefitinib 0.079

RNF123 (UniProt Q5XPI4)
UniProt Q5XPI4, sequence (Q5XPI4 whole entry, looked up): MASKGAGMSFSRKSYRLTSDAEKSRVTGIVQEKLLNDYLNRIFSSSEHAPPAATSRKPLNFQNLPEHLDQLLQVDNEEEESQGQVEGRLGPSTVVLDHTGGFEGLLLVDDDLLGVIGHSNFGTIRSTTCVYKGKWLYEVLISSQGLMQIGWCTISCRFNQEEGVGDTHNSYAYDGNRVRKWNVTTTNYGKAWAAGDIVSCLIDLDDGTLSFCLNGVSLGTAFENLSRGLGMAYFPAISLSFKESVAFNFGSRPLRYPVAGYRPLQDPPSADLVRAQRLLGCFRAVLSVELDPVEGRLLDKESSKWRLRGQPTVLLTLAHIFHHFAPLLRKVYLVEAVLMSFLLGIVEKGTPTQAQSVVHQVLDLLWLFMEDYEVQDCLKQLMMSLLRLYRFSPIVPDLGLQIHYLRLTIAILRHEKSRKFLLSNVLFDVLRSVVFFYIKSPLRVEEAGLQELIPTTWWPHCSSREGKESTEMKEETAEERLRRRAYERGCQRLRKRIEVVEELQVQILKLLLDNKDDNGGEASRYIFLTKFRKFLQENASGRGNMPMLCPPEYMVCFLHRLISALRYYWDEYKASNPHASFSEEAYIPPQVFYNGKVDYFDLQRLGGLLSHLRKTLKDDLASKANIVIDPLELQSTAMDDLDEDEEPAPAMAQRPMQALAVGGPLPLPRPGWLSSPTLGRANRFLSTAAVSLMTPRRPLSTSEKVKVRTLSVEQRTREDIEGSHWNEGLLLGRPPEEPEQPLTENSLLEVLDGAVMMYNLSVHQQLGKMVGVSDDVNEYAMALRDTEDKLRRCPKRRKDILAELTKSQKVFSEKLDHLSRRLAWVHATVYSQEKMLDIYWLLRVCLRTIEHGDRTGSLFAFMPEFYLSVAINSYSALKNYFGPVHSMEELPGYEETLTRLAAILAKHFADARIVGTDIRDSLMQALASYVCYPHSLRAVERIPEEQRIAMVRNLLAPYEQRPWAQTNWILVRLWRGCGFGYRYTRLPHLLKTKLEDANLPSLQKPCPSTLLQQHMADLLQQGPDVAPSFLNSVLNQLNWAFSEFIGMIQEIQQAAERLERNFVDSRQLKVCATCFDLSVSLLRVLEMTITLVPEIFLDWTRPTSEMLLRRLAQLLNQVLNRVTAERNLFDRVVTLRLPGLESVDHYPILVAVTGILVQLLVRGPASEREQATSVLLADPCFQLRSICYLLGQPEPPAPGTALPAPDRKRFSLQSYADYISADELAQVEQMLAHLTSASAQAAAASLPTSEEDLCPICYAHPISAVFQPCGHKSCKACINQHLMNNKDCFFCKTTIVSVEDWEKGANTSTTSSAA
inactive: vemurafenib 0.034 | [1] 0.003 | barasertib 0.019 | [2] -0.009 | volasertib -0.048 | [3] 0.035 | [4] -0.045 | [5] 0.004 | saracatinib -0.006 | sotrastaurin 0.03 | alvocidib 0.011 | Tubastatin A -0.047 | [6] -0.002 | defactinib -0.027 | [7] 0.017 | encorafenib 0.044 | [8] -0.062 | alisertib -0.004 | [9] 0.017 | gefitinib 0.011

RAF1 isoform 2 (UniProt P04049)
UniProt P04049, sequence (P04049 whole entry, looked up): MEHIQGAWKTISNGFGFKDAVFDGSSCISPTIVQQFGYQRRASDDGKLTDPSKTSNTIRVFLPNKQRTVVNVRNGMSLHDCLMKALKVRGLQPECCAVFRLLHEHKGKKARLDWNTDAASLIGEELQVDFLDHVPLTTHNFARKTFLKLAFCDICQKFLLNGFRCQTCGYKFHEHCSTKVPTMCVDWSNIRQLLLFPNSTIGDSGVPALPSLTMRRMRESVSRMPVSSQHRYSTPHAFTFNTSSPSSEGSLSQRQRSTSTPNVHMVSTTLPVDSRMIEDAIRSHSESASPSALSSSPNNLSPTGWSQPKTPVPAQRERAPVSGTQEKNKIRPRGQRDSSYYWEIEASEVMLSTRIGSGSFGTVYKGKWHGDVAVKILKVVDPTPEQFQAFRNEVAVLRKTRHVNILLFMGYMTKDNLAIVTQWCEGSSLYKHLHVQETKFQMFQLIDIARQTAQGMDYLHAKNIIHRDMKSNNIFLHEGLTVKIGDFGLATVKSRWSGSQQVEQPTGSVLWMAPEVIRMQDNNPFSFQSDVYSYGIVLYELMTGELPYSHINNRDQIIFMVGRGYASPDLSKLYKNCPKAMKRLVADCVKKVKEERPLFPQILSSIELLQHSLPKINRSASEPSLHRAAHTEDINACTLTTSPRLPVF
inactive: [1] -0.142 | barasertib 0.068 | [2] -0.159 | volasertib -0.083 | [3] -0.029 | [4] -0.028 | [5] -0.037 | saracatinib -0.014 | sotrastaurin -0.041 | alvocidib 0.048 | Tubastatin A -0.022 | [6] 0.019 | defactinib -0.097 | [7] -0.001 | [8] 0.048 | alisertib -0.007 | [9] 0.052 | gefitinib 0.022
active: vemurafenib 0.739 | encorafenib 1.06

RPS6KA1 (UniProt Q15418)
UniProt Q15418, sequence (Q15418 whole entry, looked up): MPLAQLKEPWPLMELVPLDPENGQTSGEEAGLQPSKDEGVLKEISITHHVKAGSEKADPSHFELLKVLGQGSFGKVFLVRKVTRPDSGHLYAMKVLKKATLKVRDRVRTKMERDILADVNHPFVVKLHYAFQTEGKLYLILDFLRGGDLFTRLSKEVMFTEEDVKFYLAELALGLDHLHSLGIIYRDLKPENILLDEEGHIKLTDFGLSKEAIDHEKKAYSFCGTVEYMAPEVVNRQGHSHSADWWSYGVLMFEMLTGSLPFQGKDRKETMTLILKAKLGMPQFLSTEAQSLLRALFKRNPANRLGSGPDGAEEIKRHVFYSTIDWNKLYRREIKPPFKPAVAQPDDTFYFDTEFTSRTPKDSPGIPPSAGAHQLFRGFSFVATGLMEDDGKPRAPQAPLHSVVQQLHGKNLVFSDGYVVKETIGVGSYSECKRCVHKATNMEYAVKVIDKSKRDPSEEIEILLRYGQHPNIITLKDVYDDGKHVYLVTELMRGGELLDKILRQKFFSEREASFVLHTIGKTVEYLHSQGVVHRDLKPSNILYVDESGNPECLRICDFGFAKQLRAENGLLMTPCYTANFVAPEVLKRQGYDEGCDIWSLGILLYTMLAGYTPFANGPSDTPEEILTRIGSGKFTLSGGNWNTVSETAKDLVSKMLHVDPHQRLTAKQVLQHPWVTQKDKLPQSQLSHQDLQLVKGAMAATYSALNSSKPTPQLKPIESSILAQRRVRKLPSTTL
inactive: vemurafenib -0.037 | [1] -0.004 | barasertib -0.006 | [2] 0.037 | volasertib 0.029 | [3] 0.019 | [4] -0.004 | [5] 0.116 | saracatinib 0.101 | sotrastaurin 0.103 | Tubastatin A -0.194 | defactinib 0.236 | [7] -0.007 | encorafenib -0.121 | [8] -0.002 | alisertib 0.012 | [9] 0.165 | gefitinib -0.007
active: alvocidib 0.447 | [6] 0.758
